# A selection: hits, their analogues and other compounds. The true share with any hit is near 2.5%.
# ULK1 inh = blocks human autophagy kinase ULK1; hit rate 1.9% among 30,000; inhibition, % at 5.96 µM; O75385; AlphaScreen Atg13 phosphorylation by ULK1, luminescence; in the data active = inhibition above about 43%;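 also: 0% = median of compound wells and 100% = no enzyme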
# Target sequence (O75385 whole entry, looked up): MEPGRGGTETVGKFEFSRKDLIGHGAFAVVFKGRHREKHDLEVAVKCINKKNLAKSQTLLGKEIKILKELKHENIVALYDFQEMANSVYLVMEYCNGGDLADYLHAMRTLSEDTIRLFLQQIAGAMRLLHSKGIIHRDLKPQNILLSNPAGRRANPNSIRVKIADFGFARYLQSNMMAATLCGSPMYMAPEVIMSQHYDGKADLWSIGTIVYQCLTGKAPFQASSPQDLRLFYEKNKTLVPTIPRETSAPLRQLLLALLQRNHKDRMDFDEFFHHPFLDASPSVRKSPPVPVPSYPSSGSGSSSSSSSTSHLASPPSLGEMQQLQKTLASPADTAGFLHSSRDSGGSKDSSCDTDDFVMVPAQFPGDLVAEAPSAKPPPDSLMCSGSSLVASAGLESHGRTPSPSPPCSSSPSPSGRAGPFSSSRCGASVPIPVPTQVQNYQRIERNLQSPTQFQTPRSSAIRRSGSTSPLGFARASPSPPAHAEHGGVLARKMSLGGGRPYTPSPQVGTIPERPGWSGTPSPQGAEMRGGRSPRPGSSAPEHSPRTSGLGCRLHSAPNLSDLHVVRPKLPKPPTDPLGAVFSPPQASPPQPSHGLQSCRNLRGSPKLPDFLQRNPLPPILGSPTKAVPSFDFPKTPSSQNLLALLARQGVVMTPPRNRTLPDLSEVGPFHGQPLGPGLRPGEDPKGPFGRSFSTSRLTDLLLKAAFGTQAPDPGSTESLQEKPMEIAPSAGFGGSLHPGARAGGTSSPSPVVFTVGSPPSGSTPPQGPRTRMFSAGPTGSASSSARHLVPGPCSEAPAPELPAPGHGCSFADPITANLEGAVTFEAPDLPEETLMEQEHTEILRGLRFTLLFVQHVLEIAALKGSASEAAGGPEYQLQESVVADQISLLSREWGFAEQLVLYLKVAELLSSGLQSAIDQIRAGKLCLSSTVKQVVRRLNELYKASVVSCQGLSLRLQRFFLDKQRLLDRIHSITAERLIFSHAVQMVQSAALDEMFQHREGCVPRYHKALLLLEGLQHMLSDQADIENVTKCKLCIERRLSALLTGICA
# ASK1 primary = human ASK1 kinase inhibition, primary screen | Q99683 | hit rate 0.99% among 22,000 | inhibition, % at 7.44 µM | AlphaScreen MKK6 phosphorylation by ASK1, luminescence; in the data active = inhibition above about 35%;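 also: 0% = median of compound wells and 100% = no enzyme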
# The depositor's hits bear a star; · = no result shown.
SMILES,ULK1 inh,ASK1 primary
FC(F)(F)c1ccc(Cn2cnc3c(NC4CCN(Cc5ccccc5)CC4)nc(Nc4ccccc4)nc32)cc1,-7,2
CCCCCCCCCCCCCCCC[N+](C)(C)CC,-10,·
O=C(Nc1ccc(Cl)cc1Cl)c1cc2ccc(O)cc2oc1=O,1,·
COc1ccc(-c2nc(Nc3ccc(N4CCOCC4)cc3)nc(OC)n2)cc1,-1,8
CCCNC(=O)Cc1cn(-c2ccc(NCc3ccc4c(c3)OCO4)nn2)c2ccccc12,-1,-2
O=C(NCc1ccccc1)c1ccc2cnc(Nc3ccc(-n4cnc(N5CCOCC5)n4)cc3)nc2c1,37,9
O=C(Nc1cccc(F)c1N1CCC2(CC1)OCCO2)c1ccc(Br)o1,-9,-11
O=C(Nc1cccc(Nc2nccc(-c3ccc4nc(C5CC5)[nH]c(=O)c4c3)n2)c1)N1CCCC1,51*,1
CN1CCN(c2ccc(-c3nc(NC4CCN(Cc5ccccc5)CC4)c4ncn(-c5ccccc5)c4n3)cc2)CC1,-17,32
Cn1cccc(-c2ccc(Nc3nccc(-c4ccc5nc(C6CC6)[nH]c(=O)c5c4)n3)cc2)c1=O,37,-10
CCCNC(=O)c1cnc(-c2c(C)nn(C)c2C)s1,4,1
CCCNc1nc(Nc2ncccn2)nc2c1ncn2C(C)C,3,5
O=C(Nc1ccc(N2CCOCC2)cc1)c1cccc(Nc2ccc(-n3ccnc3)cc2)c1,44*,14
c1cc(N2CCOCC2)ccc1Nc1nc(NCCN2CCOCC2)nc2c1ncn2C1CCCCC1,55*,-35
CC(=O)Nc1ccc(Nc2nc(-c3ccc(N4CCOCC4)nc3)nc3nc[nH]c23)cc1,-11,10
CN(C)C(=O)C(=O)c1c[nH]c2ccc(Nc3cc(Nc4ccccn4)c(C(F)(F)F)cn3)cc12,45*,19
CN1CCN(C(=O)c2ccc(-c3cc(C(=O)NC4CCN(Cc5ccccc5)CC4)ccn3)cc2)CC1,5,4
Oc1cc(O)c2c(c1)O[C@H](c1ccc(O)c(O)c1)[C@@H](O)C2,53*,·
Oc1c(Cl)cc(Cl)cc1Sc1cc(Cl)cc(Cl)c1O,84*,·
C[C@@H](N)C1CCC(C(=O)Nc2ccncc2)CC1 (stereo partly drawn),64*,15
CCN1CCN(c2c(Cl)cccc2NS(=O)(=O)c2ccc(C)cc2)CC1,0,-20
Nc1cccc(-c2nc(C(=O)NCCN3CCOCC3)cs2)c1,1,0
CCN(CC)c1nc(NCCc2ccc(OC)cc2)nc(N2CCN(Cc3ccc4c(c3)OCO4)CC2)n1,3,5
NC(=O)c1csc(Oc2ccccc2)n1,-1,11
C/C=C(\CC(NC1CC1)c1cccs1)C[Si](C)(C)C (stereo not drawn),-6,11
SMILES,ULK1 inh,ASK1 primary
O=C(NCCOc1ccccc1)c1cc(N2CCCC2CO)nc2ccccc12 (stereo not drawn),2,3
NC(=O)c1ccc2nc(Nc3nccc4ccccc34)sc2c1,8,-2
Cc1cc(Nc2ccccc2)nc(Nc2ccncn2)n1,0,7
COCC(=O)Nc1nnc(CC(C)(C)C)s1,3,·
CN(c1ncccc1CNc1cc(Nc2ccc3[nH]c(=O)oc3c2)ncc1C(F)(F)F)S(C)(=O)=O,39,23
CCCNc1nc(Nc2ccc(-n3ccnc3)cc2)nc2nc[nH]c12,41,-45
NC(=O)c1ccccc1Nc1nc(Nc2ccc(N3CCOCC3)c(Cl)c2)ncc1Cl,80*,-88
c1cncc(CNc2nc(N3CCOCC3)nc3c2ncn3C2CCCCC2)c1,2,-12
C=CCn1c(NCCc2ccccc2)cc(=O)n(C)c1=O,4,·
N#Cc1cc(-c2ccnc(Nc3cccc(NC(=O)N4CCCC4)c3)n2)ccc1N1CCCC1,67*,13
Cc1cc(NCCCN2CCCC2=O)nc(Nc2cccc(N(C)C)c2)n1,6,16
CC(=O)Nc1ccc(Nc2ncnc3nc(Nc4ccccn4)[nH]c23)cc1,6,2
CNC(=O)c1ccccc1Nc1cc(Nc2ccc(N3CCOCC3)cc2)ncc1C(N)=O,85*,-12
c1ccc2nc(Nc3ccc(-n4cnc(N5CCOCC5)n4)cc3)ncc2c1,46*,-7
CCCNC(=O)c1ccnc(NCCCN2CCCC2=O)c1,60*,-36
O=C(NCc1nc2ccccc2[nH]1)c1cccc(-c2ccc(N3CCOCC3)nc2)c1,-4,-5
CNC(=O)c1ncccc1Nc1cc(Nc2ccc3c(c2)NC(=O)C3)ncc1C(F)(F)F,4,9
CNC(=O)c1ccccc1Nc1cc(Nc2ccc(-c3cncnc3)cc2OC)ncc1C(F)(F)F,86*,-8
N[C@H]1CCC[C@H](C(=O)Nc2ccc3cnccc3c2)C1,75*,-2
NC(=O)c1ccc(-c2nc(NCCOc3ccccc3)c3ncn(C4CCCCC4)c3n2)cc1,5,-5
CC(C)N(CCNc1nc(Nc2cccc(N(C)C)c2)nc2c1ncn2C(C)C)C(C)C,5,2
CNC(=O)c1ncccc1Nc1cc(Nc2ccc3c(c2)CCC(=O)N3)ncc1C(F)(F)F,48*,-6
COc1cc2nc(-c3csc4ccccc34)nc(Nc3ccc(N4CCOCC4)cc3)c2cc1OC,-28,29
O=C(Nc1ccc(-c2cn[nH]c2)cc1)N(Cc1ccccc1)C1CC1,-5,-2
Cc1ncn(-c2ccc(Nc3ncc(Cl)c(-c4cn[nH]c4)n3)cc2)n1,73*,-43
SMILES,ULK1 inh,ASK1 primary
O=C(Nc1nc2ccc(-c3ccncc3)cc2s1)c1ccc2c(c1)OCCO2,17,7
c1nc2nc(Nc3ccc(N4CCOCC4)cc3)nc(NCCN3CCOCC3)c2[nH]1,17,0
Cc1nc(C)n(-c2ccc(Nc3nccc(-c4cncc(F)c4)n3)cc2)n1,2,2
CCOC(=O)N1CCN(c2nc(NCCO)c3cnn(-c4ccc(Cl)cc4)c3n2)CC1,-1,·
O=C(NCCc1ccccc1)c1ccc2cncc(-c3ccccc3)c2n1,55*,·
COc1ccc(-c2nc3c(Nc4ccc(Oc5ccccc5)cc4)ncnc3n2C(C)C)cc1,-1,0
CC(C)n1cnc2c(NCc3ccccc3)nc(-c3ccc(C(N)=O)cc3)nc21,-18,-2
O=C1CCCN1CCCNc1nc(Nc2ccc(Oc3ccccc3)cc2)c2[nH]cnc2n1,-22,30
COc1ccc(-c2ncc(C(=O)Nc3ccc(Oc4ccccc4)cc3)s2)cc1,6,15
Clc1cnc(Nc2ccc(-n3cnc(N4CCOCC4)n3)cc2)nc1-c1cn[nH]c1,77*,-33
Nc1nccc(-c2ccc3nc(C4COc5ccc(C(=O)NCCc6cccnc6)cc5C4)[nH]c3c2)n1 (stereo not drawn),-28,-8
COc1cc(Nc2nc(NCCc3ccc(O)cc3)c3[nH]cnc3n2)cc(OC)c1OC,75*,-18
Cc1cc(NCCCN2CCCC2=O)nc(-c2cccs2)n1,-4,-10
NC(=O)c1ccc(-c2nccc(NCCOc3ccccc3)n2)cc1,-16,-19
C=C1c2c(Cl)ccc(O)c2C(O)=C2C(=O)[C@]3(O)C(O)=C(C(N)=O)C(=O)[C@@H](N(C)C)[C@@H]3[C@@H](O)[C@H]12,72*,·
